Tests used:
Test in all cases: PBM binding z-score (relative to random genomic background probes); higher = stronger binding; sequences stand for … in GC…GCGATTGACAGCGTAGAATGAAGG
[1] = tested on: PPARg:RXRa DBDmut IVT, anti-RXR (DBD mutation: RXRa K156A/R161A, NR concentration 270 nM, RXRa partner concentration 90 nM)
Outline: (§1)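 Binding z-scores were set against random background probes. The data came from custom Agilent 4×180K protein-binding microarrays carrying double-stranded probes with 34-nt variable regions, incubated 1 h with ligand-free nuclear receptor dimers. Partner-specific antibodies detected binding, and scanned fluorescence was regression-normalized.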

[2] = tested on: PPARg:RXRa IVT, anti-PPARg (NR concentration 270 nM, RXRa partner concentration 90 nM)
Outline: as §1

[3] = tested on: PPARg DBDmut:RXRa IVT, anti-PPARg (DBD mutation: PPARg1 K132A/R137A, NR concentration 270 nM, RXRa partner concentration 90 nM)
Outline: as §1

[4] = tested on: PPARg DBDmut IVT, anti-PPARg (DBD mutation: PPARg1 K132A/R137A, NR concentration 270 nM)
Outline: as §1

[5] = tested on: PPARg homodimer (NR concentration 180 nM)
Outline: as §1

[6] = tested on: PXR:RXRa (NR concentration 270 nM, RXRa partner concentration 90 nM)
Outline: as §1

[7] = tested on: PXR homodimer (NR concentration 270 nM)
Outline: as §1

[8] = tested on: RARa:RXR (NR concentration 270 nM, RXRa partner concentration 90 nM)
Outline: as §1

[9] = tested on: RARa homodimer (NR concentration 270 nM)
Outline: as §1

[10] = tested on: RARb:RXRa (NR concentration 270 nM, RXRa partner concentration 90 nM)
Outline: as §1

Sequence | PBM binding z-score [1] | PBM binding z-score [2] | PBM binding z-score [3] | PBM binding z-score [4] | PBM binding z-score [5] | PBM binding z-score [6] | PBM binding z-score [7] | PBM binding z-score [8] | PBM binding z-score [9] | PBM binding z-score [10]
AATACAGGGTCATCGTAGGCCAGATTACGCACAG | 2.88 | 4.16 | 2.1 | 1.86 | 3.02 | 5.14 | 0.561 | 5.6 | 0.954 | 4.27
TCGAGTAGGTTAGGGGCACTCAGAATGGCGTCGA | 1.87 | 1.32 | -0.303 | -1.43 | 0.271 | 0.155 | -0.021 | 0.491 | -0.62 | 0.927
CCTACTGGGCCAAGTTCATTGATCAGTCAAAGCA | 3.93 | 3.54 | 0.0503 | -0.432 | 1.19 | 2.85 | 3.64 | 0.935 | 0.262 | 1.88
AGTCAAGGTTCAGGACGAGGTAACGTAAAGCACG | -0.591 | 0.701 | -0.373 | 0.579 | 0.61 | 1.35 | 0.133 | 1.95 | 0.0883 | 2.38
TGTCAAAGTTCACAGGTAACGTAAGTATCCACAC | 0.161 | 4.5 | 1.61 | 1.53 | 2.45 | 4.48 | 2.4 | 3.92 | 1.08 | 5.05
ATATGTAGGTTACATCCGGGTCCTTCAGGCTATG | 7.33 | 7.38 | 2.34 | 1.87 | 0.864 | 0.482 | 0.298 | 0.744 | 0.322 | 0.999
GAGACAGGGTCAGCTAGAGGCCAGAGTATGGAAA | 0.507 | 1.1 | -0.524 | -0.747 | 3.57 | 3.34 | 0.373 | 4.73 | 0.0826 | 4.09
CGTCCAAGGTCCAGGTCAGTGAAAGAGACTCGAA | 0.342 | 0.512 | -0.921 | -0.937 | 0.811 | 0.618 | -0.111 | 0.904 | 0.0146 | 2.52
TCATACAGGTAAACAGGTGAAAGTCCGTAAGTTA | 3.22 | 2.7 | 0.361 | 1.11 | 1.16 | 1.03 | 0.792 | 1.42 | 1.16 | 0.895
TCGCGTAGGTTACCAATGGGGCATTCAGCTTTCT | 1.28 | 0.245 | -1.11 | -0.793 | -0.721 | 0.0701 | -1.03 | 0.355 | -1.2 | 1.05
CGTCCAAGGTCAAGATCAGTGAAAGAGACTCGAA | 3.03 | 3.31 | 0.858 | 0.353 | 2.49 | 3.3 | 0.349 | 3.99 | 1.69 | 5.14
TGTCGGAGGACACGAAGGTCAGAGCTTTCCAGAG | -0.402 | 1.54 | -0.86 | -0.906 | 1.05 | 1.79 | 0.826 | 1.84 | 0.146 | 3.46

From the supplement of paper PMC6555819
